Screens deposited in PubChem by National Center for Advancing Translational Sciences (NCATS).
Rows were chosen to be rich in hits. Some 6.7% of all compounds tested hit in one or more screens of this group.
KB-V1 cytotox: kills drug-selected multidrug resistant KB-V1 cells; Potency, µM (titrated, usually from 46.1 µM), actives largely listed as cytotoxic; KB-V1 MDR cells viability, CellTiter-Glo, 72 h; 400,000 compounds, 3.4% hits; further: on the % scale 0 is the no-effect control and ±100 the full control effect; nearly all actives have a fitted effect of over 60% in size
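Luminescent ATP read-out (CellTiter-Glo, 10 min) measures survival of drug-selected KB-V1 MDR cells after 72 h, 37 degrees C compound exposure. Medium: phenol-red-free DMEM, 10% FBS. Values from fitted concentration-response curves.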
PINK1 modulator: modulators of PINK1 expression; PINK1 immunofluorescence, high-content cytometry, 24 h; Potency, µM (doses to about 76.6 µM), for the others: at the highest dose activation (PINK1 increase), hits mostly activators; 410,000 compounds, 0.2% hits; active means well fitted activation curve with a large enough effect; inconclusive means small, poorly fitted or top-dose-only effect; cell line not stated here; further: % of control where 0% means no effect; nearly all actives have a fitted effect of over 65% in size
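Stable cell line treated 24 h with compounds at 5 concentrations (CCCP controls), then fixed and immunostained for PINK1 plus nuclear and cell stains; PINK1 immunofluorescence quantified by laser-scanning microplate cytometry.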
SW480 rereplic: inducers of DNA re-replication in SW480 colon cancer cells. AID 624297. SW480 DNA re-replication, Hoechst DNA content imaging, 48 h. Potency, µM (doses to about 46.1 µM), without a hit: at the highest dose re-replication activation, hits mostly activators. 340,000 compounds, 1.8% hits; further: % of control where 0% means no effect; nearly all actives have a fitted effect of over 55% in size
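Readout is total intensity of Hoechst-stained nuclei, excited at 405 nm and collected at 500-530 nm. Compound treatment lasted 48 hr at 37 C in 5% CO2 before staining.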
MCF10A rerep: induces DNA re-replication in MCF 10a normal breast cells. Potency, µM (doses to about 46.1 µM), inactives show at the top dose activity, positive = re-replication, actives largely listed as activators. 350,000 compounds, 2.9% hits. MCF 10A DNA re-replication, Hoechst nuclear intensity, 48 h. AID 624296; further: % of control where 0% means no effect; nearly all actives have a fitted effect of over 50% in size
KB-3-1 tox: KB-3-1 parental cell cytotoxicity; Potency, µM (series often up to 46.1 µM), actives largely listed as cytotoxic; AID 1347075; 400,000 compounds, 1.4% hits; KB-3-1 viability, CellTiter-Glo ATP luminescence, 72 h; further: on the % scale 0 is the no-effect control and ±100 the full control effect; nearly all actives have a fitted effect of over 60% in size
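72 h, 37 °C compound treatment of KB-3-1 parental cells; CellTiter-Glo added, 10 min, luminescence read. Data corrected against DMSO-only plates and normalized before curve fitting.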
Starred values were filed as active, the others as inactive; [ ] = dose if it differs, or a comment. Unless noted, the call rests on the fitted dose curve; in most records, active means well fitted curve in the direction sought with a large enough effect; inconclusive means small, poorly fitted or top-dose-only effect, or another doubt; inactive means no such curve, though single readings can be large; an effect the other way counts as inactive or inconclusive. Potency means the concentration at half of the fitted maximal effect.

Cc1ccc(-c2nnc3ccccc3c2C(=O)Nc2ccccc2F)cc1 was read as KB-V1 cytotox inactive, PINK1 modulator 0.8% and KB-3-1 tox inactive.
`CCC(Sc1nc2ccccc2c2nc(CCc3c(C)n[nH]c3C)nn12)C(=O)Nc1ccc(OC)cc1` (stereo not drawn) gave KB-V1 cytotox inactive, PINK1 modulator 4.6% and KB-3-1 tox inactive.
For O=C(CSc1nc2c(sc3ccccc32)c(=O)n1CCc1ccccc1)NCc1ccco1 the results were KB-V1 cytotox 2.06µM*, PINK1 modulator -1.0%, SW480 rereplic -3.8%, MCF10A rerep -1.9% and KB-3-1 tox inactive.
CC1CC(C)CN(C(=O)C2CCN(C(=O)Nc3ccccc3)CC2)C1 (stereo not drawn) was read as KB-V1 cytotox 20.6µM*, PINK1 modulator -1.6%, SW480 rereplic 6.2%, MCF10A rerep 4.5% and KB-3-1 tox inactive.
CCOc1cc(/C=N/NC(=O)CN(CCc2ccccc2)S(=O)(=O)c2ccc(NC(C)=O)cc2)ccc1O was read as KB-V1 cytotox inconclusive, PINK1 modulator -0.2%, SW480 rereplic -2.8%, MCF10A rerep 0.7% and KB-3-1 tox inactive.
Screening Cc1ccc(Nc2sc(C(=O)c3ccccc3)c(N)c2C(=O)Nc2ccc(Cl)cc2)cc1 returned KB-V1 cytotox inactive, PINK1 modulator 39.8µM* and KB-3-1 tox inconclusive.
Cc1ccc(OCCn2c(C3CC(=O)N(Cc4ccccc4)C3)nc3ccccc32)cc1 (stereo not drawn) was read as KB-V1 cytotox inactive, PINK1 modulator 23.3%, SW480 rereplic 0.7%, MCF10A rerep 11.6µM* and KB-3-1 tox inconclusive.
Screening CCOC(=O)C1CC(=NO)c2ccc(OC)c(OC)c2C1 (stereo not drawn) returned KB-V1 cytotox inactive, PINK1 modulator -0.4% and KB-3-1 tox inactive.
For Cc1cccc(CN2CCc3c(OCC(=O)NCc4ccco4)cccc3C2=O)c1 the results were KB-V1 cytotox 14.6µM*, PINK1 modulator -2.3%, SW480 rereplic 7.5%, MCF10A rerep 3.5% and KB-3-1 tox inactive.
O=C(c1ccc2c(c1)OCCO2)N1CCCCC1 was read as KB-V1 cytotox inconclusive, PINK1 modulator -0.2%, SW480 rereplic -2.7%, MCF10A rerep -4.1% and KB-3-1 tox inactive.
Screening Cc1cccc(C(=O)Nc2ccc(C(=O)/C=C/c3cccnc3)cc2)c1 returned KB-V1 cytotox inconclusive, PINK1 modulator -0.9%, SW480 rereplic 20.6µM*, MCF10A rerep inconclusive and KB-3-1 tox inactive.
For N#Cc1c(N)nc2c(c1-c1ccc(F)cc1)CCC2 the results were KB-V1 cytotox inactive, PINK1 modulator 2.3%, SW480 rereplic inconclusive, MCF10A rerep 13µM* and KB-3-1 tox inactive.
`Oc1ccc(CN2CCCc3ccccc32)c2cccnc12` gave KB-V1 cytotox inconclusive, PINK1 modulator inconclusive, SW480 rereplic 11.4%, MCF10A rerep 19.5% and KB-3-1 tox 23.1µM*.
For COc1ccc(-c2coc3c(C(=O)NCC(C)C)cccc23)c(C)c1 the results were KB-V1 cytotox 14.6µM*, PINK1 modulator -1.4% and KB-3-1 tox inconclusive.
Screening NNC(=S)Nc1ccc(S(=O)(=O)N2CCOCC2)cc1 returned KB-V1 cytotox inconclusive, PINK1 modulator -0.7%, SW480 rereplic 3.1%, MCF10A rerep -0.2% and KB-3-1 tox inactive.
For CCOC(=O)c1[nH]c(C)c(C(=O)Nc2ccc(Cl)cc2)c1C the results were KB-V1 cytotox inactive, PINK1 modulator 2.5%, SW480 rereplic 1.1%, MCF10A rerep -1.9% and KB-3-1 tox inactive.
For CCOc1ccccc1NS(=O)(=O)c1ccc(-c2cnc(C3CC3)o2)cc1 the results were KB-V1 cytotox inconclusive, PINK1 modulator 0.5%, SW480 rereplic inconclusive, MCF10A rerep inconclusive and KB-3-1 tox 0.291µM*.
Screening CCc1ccc(NC(=S)N2CCC(NC(=O)c3ccccc3)CC2)cc1 returned KB-V1 cytotox inactive, PINK1 modulator 6.1%, SW480 rereplic 0.0%, MCF10A rerep 18.4µM* and KB-3-1 tox inactive.
CC(=O)Nc1ccc(C(=O)OCC(=O)N2CCC(Cc3ccccc3)CC2)cc1 was read as KB-V1 cytotox inactive, PINK1 modulator 4.5%, SW480 rereplic -4.1%, MCF10A rerep -0.1% and KB-3-1 tox inactive.
`COc1c(Cl)cc(C(=O)Nc2cccc(-c3nc4ccccc4[nH]3)c2)cc1Cl` gave KB-V1 cytotox 20.6µM*, PINK1 modulator -1.3% and KB-3-1 tox inconclusive.
`COc1ccc(C(=O)CSc2nnc(CNc3ccc(C)cc3C)o2)cc1` gave KB-V1 cytotox inactive, PINK1 modulator 21.2%, SW480 rereplic -0.9%, MCF10A rerep inconclusive and KB-3-1 tox inactive.
For FC(F)(F)c1ccc(C2=Nc3ccccc3NC(c3cccs3)=N2)cc1 the results were KB-V1 cytotox inactive, PINK1 modulator 1.3% and KB-3-1 tox inactive.
COC(=O)[C@@H]1C[C@@H](NC(=O)c2cccc3c(C)c(C)[nH]c23)CN1Cc1cccc2ccccc12 was read as PINK1 modulator 1.4%.
CN1CCN(CCCNc2nc3ccccc3c3nc(-c4ccccc4)nn23)CC1 was read as KB-V1 cytotox inactive, PINK1 modulator 3.0%, SW480 rereplic inconclusive, MCF10A rerep inconclusive and KB-3-1 tox inactive.
`COc1ccc(/C=C/C(=O)NNC(=O)C(C)Oc2ccccc2F)cc1OC` (stereo not drawn) gave KB-V1 cytotox inactive, PINK1 modulator 0.6%, SW480 rereplic -6.9%, MCF10A rerep 5.6% and KB-3-1 tox inactive.
For CCCCCn1c(CN2CCCCC2C)nc2c1c(=O)n(C)c(=O)n2C (stereo not drawn) the results were KB-V1 cytotox 4.61µM*, PINK1 modulator 1.0%, SW480 rereplic -5.5%, MCF10A rerep inconclusive and KB-3-1 tox inactive.
O=C(NCc1ccco1)c1cc2sccc2n1Cc1ccccc1 was read as KB-V1 cytotox 16.4µM*, PINK1 modulator -3.5%[38.3 µM], SW480 rereplic 14.8%, MCF10A rerep -4.2% and KB-3-1 tox inactive.
`O=C(CN(C(=O)c1ccccc1Cl)C1CCCCC1)Nc1ccc(Cl)c([N+](=O)[O-])c1` gave KB-V1 cytotox inactive, PINK1 modulator -0.9%, SW480 rereplic inconclusive, MCF10A rerep 12.4% and KB-3-1 tox inactive.
For CC(/C=N/NC(=O)c1nnn(-c2nonc2N)c1CN1CCCCC1)=C\c1ccccc1 the results were KB-V1 cytotox inactive, PINK1 modulator 12.8%, SW480 rereplic inconclusive, MCF10A rerep 7.31µM* and KB-3-1 tox inconclusive.
CC(C)(C)N(Cc1ccccc1)C(=O)COC(=O)/C=C/c1ccc2c(c1)OCO2 was read as KB-V1 cytotox inactive, PINK1 modulator 1.0%, SW480 rereplic 11.5%, MCF10A rerep 5.7% and KB-3-1 tox inactive.
